Inhibition data for 8 compounds are collected here from ChEMBL document CHEMBL3433997, “St. Jude Leishmania screening dataset” (2016).

Common to all, as to format: functional
For experiment [1], the target named is Solute carrier family 2, facilitated glucose transporter member 1 (Homo sapiens) (UniProt P11166). Briefly: ST_JUDE_LEISH: Cytotoxicity at 2uM final concentration against transgenic Leishmania Mexicana promastigotes LmGLUT1 that are glucose transport deficient and complemented with the human glucose transporter GLUT1. Activity is measured by DNA content using SYBR green in vitro.
Chain of Solute carrier family 2, facilitated glucose transporter member 1 (Homo sapiens) (P11166 whole entry): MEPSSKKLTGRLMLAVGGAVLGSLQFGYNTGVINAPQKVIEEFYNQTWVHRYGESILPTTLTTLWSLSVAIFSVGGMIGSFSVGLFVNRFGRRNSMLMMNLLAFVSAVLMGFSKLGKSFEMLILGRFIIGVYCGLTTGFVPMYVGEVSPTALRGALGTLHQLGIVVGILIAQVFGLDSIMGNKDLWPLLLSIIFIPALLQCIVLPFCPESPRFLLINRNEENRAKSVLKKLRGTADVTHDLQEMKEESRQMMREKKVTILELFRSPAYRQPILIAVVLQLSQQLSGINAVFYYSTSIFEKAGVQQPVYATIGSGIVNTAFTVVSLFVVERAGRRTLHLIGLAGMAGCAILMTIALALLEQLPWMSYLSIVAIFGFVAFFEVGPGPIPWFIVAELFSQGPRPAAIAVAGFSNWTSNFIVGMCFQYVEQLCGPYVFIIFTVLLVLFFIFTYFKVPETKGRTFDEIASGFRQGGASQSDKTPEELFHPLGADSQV

Experiment [2] has as its target Hexose transporter 1 (Plasmodium falciparum) (UniProt O97467). Nature of the experiment: ST_JUDE_LEISH: Cytotoxicity at 2uM final concentration against transgenic Leishmania Mexicana promastigotes LmPfHT that are glucose transport deficient and complemented with the Plasmodium falciparum hexose transporter. Activity is measured by DNA content using SYBR green in vitro.

Experiment [3] concerns the target Glucose transporter (Leishmania mexicana) (UniProt O61059). Briefly: ST_JUDE_LEISH: Cytotoxicity at 2uM final concentration against transgenic Leishmania Mexicana promastigotes LmGT2 that are glucose transport deficient and complemented with the L. Mexicana glucose transporter 2. Activity is measured by DNA content using SYBR green in vitro.

Take `Cc1cc2nc(-c3ccc(/C=C/C(=O)NCc4ccc(Cl)c(Cl)c4)cc3)[nH]c2cc1C`: the figures for the inhibition in experiment [1], in experiment [2] and in experiment [3] were 8.62%, 8.06% and 4.96%, respectively.
As to `O=c1cc(NCCCNC2CCOc3c(Cl)cc(Cl)cc32)[nH]c2ccccc12` (centres undefined), the inhibition was determined as 1.09% in experiment [1], 2.42% in experiment [2] and 1.28% in experiment [3].
For `CC(=O)Nc1ccc(S(=O)(=O)N(Cc2cccc(Oc3ccccc3)c2)C2CCN(C/C=C(\C)CCC=C(C)C)CC2)cc1`, in that order: -0.15%, 0.21% and -0.73%.
In the same order, the values of `O=C(Nc1cccc(-c2cccc(-c3nc4ccccc4[nH]3)c2)c1)Nc1ccc2c(c1)OCO2` are 4.3%, 4.48% and 1.05%.
In the same order, the values of `COc1cc(Nc2nccc(N3CCC(NC(=O)c4cccc(C#N)c4)C3)n2)cc(OC)c1OC` (centres undefined) are 1.3%, 1.35% and 0.79%.
Regarding `Cc1cc(N2Cc3ccccc3C2)nc(Nc2ccc(S(=O)(=O)N3CCOCC3)cc2)n1`, the inhibition in experiment [1] is 1.54%; in experiment [2], 2%; in experiment [3], 1.21%.
In the same order, the values of `CN1CCN(c2ccc3nccc(CCN4CCC(NCc5ccc6c(n5)NC(=O)CO6)CC4)c3n2)CC1` are -0.03%, -0.01% and -0.12%.
In the same order, the values of `O=C(NCC1CCC1)c1cnc(Nc2cccc(Cl)c2)nc1N1CCC1` are 14.5%, 12.8% and 12.4%.

Usually inhibition stands for the relative decrease from the control value, in per cent.
